Only some compounds are listed: those with a hit (about 3.4% of all), similar ones and a draw of the others.
SIRT5 inh: inhibitors of human sirtuin-5 desuccinylase | Q9NXA8 | Purified SirT5, succinyl-peptide AMC, trypsin-coupled fluorescence | AID 652115 | 330,000 tested, 1.1% active | inhibition, % at 15 µM; in the data active = inhibition above about 15%; inconclusive = no clear call, values can overlap the other calls
Target sequence (Q9NXA8 whole entry, looked up): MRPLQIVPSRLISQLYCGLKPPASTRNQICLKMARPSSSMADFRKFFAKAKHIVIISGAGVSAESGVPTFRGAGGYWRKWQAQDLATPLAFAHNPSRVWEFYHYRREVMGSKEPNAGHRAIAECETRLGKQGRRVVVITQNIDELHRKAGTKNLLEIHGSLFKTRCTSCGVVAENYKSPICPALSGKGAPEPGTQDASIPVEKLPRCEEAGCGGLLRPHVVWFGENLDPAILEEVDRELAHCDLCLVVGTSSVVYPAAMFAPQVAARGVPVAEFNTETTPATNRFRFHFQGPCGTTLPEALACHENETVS
LGR2 inh: blocks bursicon-induced cAMP signaling via Drosophila LGR2; HEK293 LGR2, CRE-luciferase, bursicon-stimulated, 4 h; inhibition, % at 9.99 µM; 380,000 tested, 0.35% active; AID 720647;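 active = drop in luminescence signal, shown as inhibition above about 50% in the replicate tests, limit read from the data, passing the limit was not always enough; inconclusive = probably only some replicates passing the limit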;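 also: agonist challenge used bursicon conditioned medium at about half maximal strength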
PGC1a acetyl inh: PGC1a acetylation modulation, inhibitor mode. U2OS PGC1a acetylation, AlphaScreen anti-acetyl-lysine; with virally co-expressed GCN5 acetyltransferase. inhibition, % at 15.6 µM. 350,000 tested, 0.17% active. AID 651687;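 active = every replicate shows inhibition of at least 40%; inconclusive = mean inhibition at least 40% but some replicate below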;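 also: 0% = neutral control wells and 100% = positive control wells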
EWS-Fli block: inhibitors of EWS/Fli oncoprotein transcriptional activity; A673 NR0B1-luciferase reporter, viability-normalised; inhibition, % at 12.6 µM; 350,000 tested, 0.67% active; AID 651661;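 active = mean inhibition of at least 50% after viability correction, with every replicate also passing that limit; inconclusive = mean reaches 50% but only one of two replicates passes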;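 also: firefly luciferase signal divided by Alamar Blue viability fluorescence both relative to DMSO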
rRNA inh HTS: inhibitors of bacterial rRNA selective over humanized ribosomes; 350,000 tested, 1.6% active; GFP signal change (wild-type ribosome), % (test concentration not listed); E. coli WT GFP vs humanized-ribosome RFP mutants, fluorescence, 24 h; hits give low values; DMSO median 0, no signal -100;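 active = significant combined selectivity score with lowered wild-type GFP, culture density cut under 30%, mutant RFP and density less affected; inactive = any of these conditions unmet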
PAX8 inh HTS: lowers PAX8-driven luciferase in RMG-I cells | AID 652154 | inhibition, % at 12.6 µM | 360,000 tested, 1.2% active | RMG-I TPO-luciferase reporter, SteadyGlo, 24 h;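 active = mean replicate inhibition at least 60% with every replicate also reaching 60%; inconclusive = only one of the two criteria is met; inactive = mean below 60% and not all replicates reaching 60%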;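 also: luciferase light reporting Pax8 driven TPO promoter activity; plate controls were median of neutral control wells for no effect and mitoxantrone controls for full effect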
AID977621: wild-type E. coli growth inhibition versus H69 humanized strain – H69 mutant RFP, wild-type GFP, cherry-pick, dose response; 1,900 tested, under 10 active; shares compounds with rRNA inh HTS; activity change, negative = inhibition at 50 µM; fluorescence, 24 h;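 active = Wild-type ribosome reporter drop at least double the humanized mutant ribosome reporter drop, growth loss under a set limit; inconclusive = no clear call, values can overlap the other calls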;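 also: wild-type GFP and H69 mutant RFP strains grown together 50/50 in each well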
AID977628: growth of wild-type and h24-humanized E. coli strains – h24 mutant RFP vs wild-type GFP, cherry-pick, dose response; shares compounds with rRNA inh HTS; E. coli WT GFP strain growth, fluorescence, 24 h; activity change, negative = inhibition at 50 µM; 1,900 tested, under 10 active; AID 977628;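 active = compound lowering the normal-ribosome reporter at least twice as much as the humanized-ribosome reporter, growth loss under a set limit; inconclusive = no clear call, values can overlap the other calls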;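 also: wild-type GFP and h24 humanized RFP strains co-cultured 1 to 1 per well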
Active calls of the source: *; u = inconclusive; x = no result shown.

SMILES | SIRT5 inh | LGR2 inh | PGC1a acetyl inh | EWS-Fli block | rRNA inh HTS | PAX8 inh HTS | AID977621 | AID977628
Cc1ccc(C2(c3noc(CN(C)Cc4cccnc4)n3)CCCC2)cc1 | -4 | 8 | -11 | 5 | -31* | -17 | x | u
CC(=O)Nc1sc(C)c(C)c1C(=O)OCC(=O)Nc1cc(S(C)(=O)=O)ccc1Cl | 3 | 3 | -9 | -3 | 6 | 26 | x | x
O=c1c2ccccc2cnn1Cc1n[nH]c(=S)n1C1CC2CCC1C2 (centres undefined) | -2 | 0 | x | 13 | -20* | -5 | -3.5 | x
O=C(Nc1ccc(F)c(Cl)c1)C1CC2CCC1C2 (centres undefined) | -2 | 0 | x | -9 | -28* | -12 | 4.3 | 5
COc1ccccc1N1CCN(C(=O)c2oc3ccc(Br)cc3c2C)CC1 | -1 | 4 | x | 38 | -10 | 8 | x | x
C[C@H]1CN([C@@H](C)CO)C(=O)c2c(c3ccccc3n2C)-c2ccccc2CO[C@@H]1CN(C)Cc1ccccc1 | 5 | 5 | -10 | -3 | -42* | 24 | u | u
O=C(c1ccccc1)N(C(=O)c1ccccc1)c1ccccc1 | -1 | 8 | -3 | -16 | 8 | -63 | x | x
Cc1ccsc1C(=O)C1CCCN(Cc2cc(F)ccc2-n2cccn2)C1 (centres undefined) | 7 | 11 | x | 23 | -33* | 10 | -13 | -14
N#Cc1cccc(C#N)c1Oc1ccc(S(=O)(=O)Nc2ccccc2)cc1 | -2 | x | 26 | 13 | x | 25 | x | x
N/C(=N\OC(=O)Cc1ccc(Cl)cc1)c1cccnc1 | 1 | -20 | 5 | -21 | -11 | x | x | x
O=C1N[C@@H](Cc2ccccc2)COC(=O)[C@H](Cc2ccc(F)cc2)C/C=C\C[C@H]1CC(=O)N(CCO)Cc1ccccc1 | -3 | 8 | -1 | -2 | -19* | 9 | x | u
CCCN(C)C[C@H]1OCCCC[C@H](C)Oc2ccc(NC(=O)CCC(F)(F)F)cc2C(=O)N([C@H](C)CO)C[C@H]1C | 7 | -21 | 4 | 2 | 3 | 10 | x | x
COc1ccccc1-c1ccc([C@@H]2[C@@H](CO)N3CCCCN(S(=O)(=O)c4cn(C)cn4)C[C@@H]23)cc1 | -2 | 4 | -8 | -13 | -2 | 5 | x | x
CCC(C(=O)Nc1ccsc1C(=O)OC)c1ccccc1 (centres undefined) | -2 | 7 | 2 | -1 | -29* | -11 | -12 | -5.7
O=C(Nc1ccccc1F)N1CCCCN2[C@@H](CO)[C@H](c3ccc(C#Cc4cccnc4)cc3)[C@@H]2C1 | 6 | -9 | 7 | 8 | -19* | -9 | -8.5 | u
C[C@@H]1CN([C@@H](C)CO)C(=O)Cc2cc(NC(=O)Nc3cccc4ccccc34)ccc2O[C@@H]1CN(C)C(=O)Nc1ccccc1 | -1 | 10 | -1 | 1 | -4 | 9 | x | x

Screening results from PubChem.
